Assay results published in PubChem BioAssay (Tox21).
Inconclusive results are not listed. Entries that show only a call come without a potency. A structure can be active in one record and inactive in another. Active and inactive are the calls of the source. The call rests on the fitted dose curve.

biological target: Thyrotropin receptor (Homo sapiens) (UniProt P16473); assay: qHTS assay to identify small molecule agonists of the thyroid stimulating hormone receptor (TSHR) signaling pathway (AID 1224843); conditions: TSHR-HEK293 cells, cAMP HTRF, agonist mode, 30 min; series mostly up to 92.4 µM; activation: at the top concentration; further: nearly all actives have a fitted effect of over 45% in size
How it was run: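 TSHR-HEK293 cells in agonist mode, 30 min room-temperature step, then cAMP measured by competitive HTRF (cAMP-d2 with anti-cAMP cryptate) after 1 h at room temperature. Tested at 15 concentrations in triplicate.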

Chain of Thyrotropin receptor (Homo sapiens) (P16473 whole entry, looked up): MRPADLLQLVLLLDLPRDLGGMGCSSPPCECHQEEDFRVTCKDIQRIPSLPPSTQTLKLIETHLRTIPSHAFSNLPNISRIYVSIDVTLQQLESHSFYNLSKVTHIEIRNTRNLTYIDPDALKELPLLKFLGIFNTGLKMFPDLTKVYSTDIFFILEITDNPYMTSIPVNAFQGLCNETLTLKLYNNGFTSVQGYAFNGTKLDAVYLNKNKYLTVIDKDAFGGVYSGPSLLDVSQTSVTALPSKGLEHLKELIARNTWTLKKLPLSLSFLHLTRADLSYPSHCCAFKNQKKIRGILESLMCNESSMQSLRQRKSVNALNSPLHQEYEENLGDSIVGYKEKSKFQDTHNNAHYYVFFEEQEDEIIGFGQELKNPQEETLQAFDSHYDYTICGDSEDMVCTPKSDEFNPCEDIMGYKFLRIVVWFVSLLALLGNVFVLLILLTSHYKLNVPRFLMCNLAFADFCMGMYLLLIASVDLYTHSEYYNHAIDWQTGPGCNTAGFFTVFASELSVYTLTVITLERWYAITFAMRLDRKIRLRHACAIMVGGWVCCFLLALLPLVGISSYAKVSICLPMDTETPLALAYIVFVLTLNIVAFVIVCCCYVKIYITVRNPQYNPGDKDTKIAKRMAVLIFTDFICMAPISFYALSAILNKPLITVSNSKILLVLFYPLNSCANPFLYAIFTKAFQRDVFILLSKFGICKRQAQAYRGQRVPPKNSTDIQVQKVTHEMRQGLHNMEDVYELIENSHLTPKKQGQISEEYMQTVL

Row | SMILES | activation | Potency
1 | CON(C)C(=O)Nc1ccc(Cl)c(Cl)c1 | 10.3% (inactive) | –
2 | OCCN(CCO)CCO | – | inactive
3 | CC(C)C1(C)N=C(c2nc3ccccc3cc2C(=O)O)NC1=O (stereo not drawn) | – | inactive
4 | Clc1cccc(Cl)c1Cl | – | inactive
5 | O=[N+]([O-])c1ccccc1 | – | inactive
6 | Cc1ccc(N)cc1Cl | – | inactive
7 | O=c1[nH]c(=O)[nH]c(=O)[nH]1 | – | inactive
8 | O=C(NC(=O)c1c(F)cccc1F)Nc1cc(Cl)c(OC(F)(F)C(F)C(F)(F)F)cc1Cl (stereo not drawn) | – | inactive
9 | Cc1cc(Cl)ccc1O | – | inactive
10 | CN=C=S | 0.789% (inactive) | –
11 | O=NN1CCCC1 | 1.87% (inactive) | –
12 | CC(C)C#N | – | inactive
13 | C#CCN(C)[C@H](C)Cc1ccccc1 | – | inactive
14 | c1ccc(-c2ccccc2)cc1 | – | inactive
15 | c1cc2c3c(cccc3c1)CC2 | – | inactive
16 | CNC(=O)Oc1ccccc1OC(C)C | – | inactive

Row | SMILES | activation | Potency
17 | O=Cc1cccc(Oc2ccccc2)c1 | – | inactive
18 | CC(C)(Cl)Cl | – | inactive
19 | NCC(O)c1ccc(O)cc1 (stereo not drawn) | – | inactive
20 | C=CC(N)=O | – | inactive
21 | BrCCBr | – | inactive
22 | Nc1ccccc1C(=O)O | – | inactive
23 | CN(C)CCO | 6.05% (inactive) | –
24 | CC1C=[C-]C=C1.[C-]#[O+].[C-]#[O+].[C-]#[O+].[Mn] | 0.727% [at 42.5 µM] (inactive) | –
25 | O=[N+]([O-])c1ccc([As](=O)(O)O)cc1 | – | inactive
26 | Clc1ccc(Cl)cc1 | – | inactive
27 | C1CC2OC2CC1C1CO1 (stereo not drawn) | – | inactive
28 | Nc1ccc(Oc2ccc(N)cc2)cc1 | – | inactive
29 | COCCl | – | inactive
30 | CC(C)OC(=O)Nc1ccccc1 | – | inactive
31 | Clc1ccccc1Cl | – | inactive
32 | CCc1cccc(C)c1N(C(=O)CCl)C(C)COC (stereo not drawn) | 28.3% (inactive) | –

tested on: not listed separately; assay: qHTS assay to identify small molecule agonists of the hypoxia (HIF-1) signaling pathway - cell viability counter screen (AID 1224844); conditions: HRE-bla ME-180 viability, CellTiter-Glo luminescence, 17 h; series mostly up to 76.8 µM; activity change, negative = cytotoxicity: at the top concentration; further: nearly all actives have a fitted effect of over 50% in size; further: potency means the concentration at half of the fitted maximal effect
How it was run: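 Tox21 10K compounds were added to HRE-bla ME-180 cells (0.5% dialyzed FBS) and incubated 17 hrs at 37C; ATP-based CellTiter-Glo luminescence then reported cell viability in the same wells.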

Row | SMILES | Potency | activity change, negative = cytotoxicity
33 | CON(C)C(=O)Nc1ccc(Cl)c(Cl)c1 | inactive | –
34 | OCCN(CCO)CCO | inactive | –
35 | CC(C)C1(C)N=C(c2nc3ccccc3cc2C(=O)O)NC1=O (stereo not drawn) | inactive | –
36 | Clc1cccc(Cl)c1Cl | inactive | –
37 | O=[N+]([O-])c1ccccc1 | inactive | –
38 | Cc1ccc(N)cc1Cl | inactive | –
39 | O=c1[nH]c(=O)[nH]c(=O)[nH]1 | inactive | –
40 | O=C(NC(=O)c1c(F)cccc1F)Nc1cc(Cl)c(OC(F)(F)C(F)C(F)(F)F)cc1Cl (stereo not drawn) | inactive | –
41 | Cc1cc(Cl)ccc1O | inactive | –
42 | CN=C=S | inactive | –
43 | CC(C)(C)OOC(=O)c1ccccc1 | inactive | –
44 | O=NN1CCCC1 | 11.5 µM (active) and inactive | –
45 | CC(C)C#N | inactive | –
46 | C#CCN(C)[C@H](C)Cc1ccccc1 | inactive | –
47 | c1ccc(-c2ccccc2)cc1 | – | 0.26% (inactive)
48 | c1cc2c3c(cccc3c1)CC2 | inactive | –
49 | CNC(=O)Oc1ccccc1OC(C)C | inactive | –
50 | O=Cc1cccc(Oc2ccccc2)c1 | inactive | –

Row | SMILES | Potency | activity change, negative = cytotoxicity
51 | CC(C)(Cl)Cl | inactive | –
52 | NCC(O)c1ccc(O)cc1 (stereo not drawn) | inactive | –
53 | C=CC(N)=O | – | -16.6% (inactive)
54 | BrCCBr | inactive | –
55 | Nc1ccccc1C(=O)O | inactive | –
56 | CN(C)CCO | inactive | –
57 | CC1C=[C-]C=C1.[C-]#[O+].[C-]#[O+].[C-]#[O+].[Mn] | inactive | –
58 | O=[N+]([O-])c1ccc([As](=O)(O)O)cc1 | inactive | –
59 | Clc1ccc(Cl)cc1 | inactive | –
60 | CC(C)(C)C(O)(CCc1ccc(Cl)cc1)Cn1cncn1 (stereo not drawn) | – | -21.2% (inactive)
61 | C1CC2OC2CC1C1CO1 (stereo not drawn) | inactive | –
62 | Nc1ccc(Oc2ccc(N)cc2)cc1 | inactive | –
63 | COCCl | inactive | –
64 | CC(C)OC(=O)Nc1ccccc1 | – | -2.74% (inactive)
65 | CN(C)N=O | inactive | –
66 | Clc1ccccc1Cl | inactive | –
67 | CCc1cccc(C)c1N(C(=O)CCl)C(C)COC (stereo not drawn) | inactive | –
68 | CCCCOC(=O)c1ccccc1C(=O)OCCCC | inactive | –
